Our source for the ΔTm values is ChEMBL document CHEMBL5724796, “Tm Shift (DSF) assay results for EUbOPEN Chemogenomics Library” (2024).

Common to all, as to conditions: Compound concentration 20.0 uM
The target of assay [1] is Tyrosine-protein kinase ABL1 (Homo sapiens) (UniProt P00519).
The target in assay [2] is Bromodomain-containing protein 4 (Homo sapiens) (UniProt O60885).
Assay [3] addresses Cyclin-dependent kinase 2 (Homo sapiens) (UniProt P24941).
Assay [4] deals with Casein kinase I isoform delta (Homo sapiens) (UniProt P48730).
Assay [5] addresses Glycogen synthase kinase-3 beta (Homo sapiens) (UniProt P49841).
The target of assay [6] is Mitogen-activated protein kinase 1 (Homo sapiens) (UniProt P28482).
The target in assay [7] is T1, Aurora kinase A (Homo sapiens) (UniProt O14965).
T1 sequence (whole entry): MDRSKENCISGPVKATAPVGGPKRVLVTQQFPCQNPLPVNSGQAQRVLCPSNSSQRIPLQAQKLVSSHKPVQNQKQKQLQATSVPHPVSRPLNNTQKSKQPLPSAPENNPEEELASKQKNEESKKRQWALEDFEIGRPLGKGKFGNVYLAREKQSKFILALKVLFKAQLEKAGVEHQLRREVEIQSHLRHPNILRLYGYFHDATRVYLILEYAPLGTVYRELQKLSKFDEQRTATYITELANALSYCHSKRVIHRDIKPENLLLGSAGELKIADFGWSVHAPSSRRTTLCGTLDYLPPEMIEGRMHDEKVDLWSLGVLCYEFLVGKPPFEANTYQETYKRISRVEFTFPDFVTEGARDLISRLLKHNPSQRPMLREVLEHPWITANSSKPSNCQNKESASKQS

The target in assay [8] is T2, Transcription intermediary factor 1-alpha (Homo sapiens) (UniProt O15164).
T2 sequence (whole entry): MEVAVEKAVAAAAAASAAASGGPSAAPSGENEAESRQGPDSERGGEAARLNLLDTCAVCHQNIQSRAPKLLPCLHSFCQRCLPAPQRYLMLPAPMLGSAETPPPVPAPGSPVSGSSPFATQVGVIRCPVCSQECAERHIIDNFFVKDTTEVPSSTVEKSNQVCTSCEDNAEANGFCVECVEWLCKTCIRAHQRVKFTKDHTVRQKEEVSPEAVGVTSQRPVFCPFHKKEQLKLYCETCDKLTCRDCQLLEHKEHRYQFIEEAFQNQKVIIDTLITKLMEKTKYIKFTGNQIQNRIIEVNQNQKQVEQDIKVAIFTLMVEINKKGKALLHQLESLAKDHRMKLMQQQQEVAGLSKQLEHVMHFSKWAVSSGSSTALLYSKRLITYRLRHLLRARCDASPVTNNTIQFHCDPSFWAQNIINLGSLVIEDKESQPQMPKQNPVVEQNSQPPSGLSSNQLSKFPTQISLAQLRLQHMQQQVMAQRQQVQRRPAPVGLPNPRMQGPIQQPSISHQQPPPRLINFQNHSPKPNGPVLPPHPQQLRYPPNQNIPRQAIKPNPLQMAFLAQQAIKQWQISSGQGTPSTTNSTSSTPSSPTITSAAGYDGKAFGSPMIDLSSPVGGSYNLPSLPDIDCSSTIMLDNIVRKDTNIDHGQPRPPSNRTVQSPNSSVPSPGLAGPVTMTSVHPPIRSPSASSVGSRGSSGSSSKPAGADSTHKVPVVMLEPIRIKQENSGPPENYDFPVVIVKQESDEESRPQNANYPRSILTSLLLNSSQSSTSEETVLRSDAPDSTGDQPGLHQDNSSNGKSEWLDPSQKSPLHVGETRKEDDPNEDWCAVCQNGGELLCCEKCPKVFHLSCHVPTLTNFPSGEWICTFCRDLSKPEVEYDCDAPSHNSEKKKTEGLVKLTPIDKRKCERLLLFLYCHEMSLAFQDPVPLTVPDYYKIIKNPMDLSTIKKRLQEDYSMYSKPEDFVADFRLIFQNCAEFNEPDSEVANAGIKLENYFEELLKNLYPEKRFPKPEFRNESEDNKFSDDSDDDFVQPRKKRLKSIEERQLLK

Structures are written as SMILES.

Casein kinase I isoform delta (Homo sapiens), sequence (P48730 whole entry, looked up, canonical isoform): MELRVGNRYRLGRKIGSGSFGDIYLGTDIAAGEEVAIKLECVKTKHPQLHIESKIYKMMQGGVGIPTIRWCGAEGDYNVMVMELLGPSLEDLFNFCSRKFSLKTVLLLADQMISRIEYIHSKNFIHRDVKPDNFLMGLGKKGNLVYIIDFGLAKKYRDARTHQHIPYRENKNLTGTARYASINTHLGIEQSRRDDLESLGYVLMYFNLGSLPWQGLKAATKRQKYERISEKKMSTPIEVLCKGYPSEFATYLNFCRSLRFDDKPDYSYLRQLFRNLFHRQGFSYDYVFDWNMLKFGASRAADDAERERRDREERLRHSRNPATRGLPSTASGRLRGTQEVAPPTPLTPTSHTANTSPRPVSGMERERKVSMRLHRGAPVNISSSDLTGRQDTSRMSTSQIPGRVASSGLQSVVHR
Mitogen-activated protein kinase 1 (Homo sapiens), sequence (P28482 whole entry): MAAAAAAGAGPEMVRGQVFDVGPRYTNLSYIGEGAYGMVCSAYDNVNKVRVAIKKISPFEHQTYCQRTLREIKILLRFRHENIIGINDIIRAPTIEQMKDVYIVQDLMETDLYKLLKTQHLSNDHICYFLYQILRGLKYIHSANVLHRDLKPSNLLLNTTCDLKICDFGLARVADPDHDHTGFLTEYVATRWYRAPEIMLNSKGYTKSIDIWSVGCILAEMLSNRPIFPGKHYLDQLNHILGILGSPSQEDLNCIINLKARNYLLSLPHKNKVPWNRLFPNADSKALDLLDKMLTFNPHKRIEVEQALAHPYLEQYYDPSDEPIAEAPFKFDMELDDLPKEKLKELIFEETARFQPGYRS
Tyrosine-protein kinase ABL1 (Homo sapiens), sequence (P00519 whole entry): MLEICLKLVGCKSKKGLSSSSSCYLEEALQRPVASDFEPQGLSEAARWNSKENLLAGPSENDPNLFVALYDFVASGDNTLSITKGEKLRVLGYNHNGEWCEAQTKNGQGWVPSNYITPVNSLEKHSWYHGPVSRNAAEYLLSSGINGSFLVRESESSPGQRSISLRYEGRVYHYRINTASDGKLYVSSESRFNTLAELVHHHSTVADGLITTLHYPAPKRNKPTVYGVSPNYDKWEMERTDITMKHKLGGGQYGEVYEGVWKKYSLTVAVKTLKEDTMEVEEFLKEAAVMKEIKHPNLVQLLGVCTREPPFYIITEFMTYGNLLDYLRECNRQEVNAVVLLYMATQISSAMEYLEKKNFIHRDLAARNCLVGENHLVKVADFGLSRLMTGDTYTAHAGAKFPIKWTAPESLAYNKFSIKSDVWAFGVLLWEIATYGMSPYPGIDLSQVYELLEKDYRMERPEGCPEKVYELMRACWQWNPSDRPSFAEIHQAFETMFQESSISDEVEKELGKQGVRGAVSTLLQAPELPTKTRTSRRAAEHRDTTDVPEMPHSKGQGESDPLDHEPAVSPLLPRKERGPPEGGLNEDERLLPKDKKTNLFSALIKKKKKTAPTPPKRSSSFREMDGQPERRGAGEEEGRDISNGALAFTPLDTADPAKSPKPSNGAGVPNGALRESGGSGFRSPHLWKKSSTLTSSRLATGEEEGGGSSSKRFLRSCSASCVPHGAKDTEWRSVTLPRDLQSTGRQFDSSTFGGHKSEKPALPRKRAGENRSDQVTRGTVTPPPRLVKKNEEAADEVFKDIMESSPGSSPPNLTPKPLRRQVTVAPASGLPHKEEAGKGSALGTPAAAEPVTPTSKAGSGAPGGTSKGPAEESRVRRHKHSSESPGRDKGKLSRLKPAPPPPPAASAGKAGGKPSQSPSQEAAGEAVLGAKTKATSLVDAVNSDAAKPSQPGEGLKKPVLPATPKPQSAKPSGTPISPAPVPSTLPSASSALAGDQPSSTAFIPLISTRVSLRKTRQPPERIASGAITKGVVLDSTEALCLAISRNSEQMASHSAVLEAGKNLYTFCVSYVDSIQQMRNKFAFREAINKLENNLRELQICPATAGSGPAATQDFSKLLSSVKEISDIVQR
Glycogen synthase kinase-3 beta (Homo sapiens), sequence (P49841 whole entry, looked up): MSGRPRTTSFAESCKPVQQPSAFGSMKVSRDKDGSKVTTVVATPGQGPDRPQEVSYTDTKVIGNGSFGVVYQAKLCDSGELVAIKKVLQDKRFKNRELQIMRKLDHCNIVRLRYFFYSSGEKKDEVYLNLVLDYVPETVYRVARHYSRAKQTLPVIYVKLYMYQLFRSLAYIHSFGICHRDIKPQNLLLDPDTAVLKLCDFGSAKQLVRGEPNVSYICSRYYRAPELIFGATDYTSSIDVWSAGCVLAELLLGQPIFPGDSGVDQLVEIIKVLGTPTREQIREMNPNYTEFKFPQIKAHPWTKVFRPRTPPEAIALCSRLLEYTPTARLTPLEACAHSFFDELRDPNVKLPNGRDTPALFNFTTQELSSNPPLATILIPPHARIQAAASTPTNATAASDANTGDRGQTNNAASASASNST

For the molecule `O=C(NO)C(c1ccc(-c2ncc(C(F)(F)F)cn2)cc1)c1ccccc1F` (stereo unspecified), the ΔTm in assay [1] is 0.91 °C; in assay [2], -2.36 °C; in assay [3], 0.08 °C; in assay [4] it was 0.69 °C; in assay [5] it was -0.7 °C; in assay [6], 0.1 °C. Further, the ΔTm in assay [7] was 0.24 °C; in assay [8], -0.84 °C.

For `O=C(c1cc(Cc2n[nH]c(=O)c3ccccc23)ccc1F)N1CCN(C(=O)C2CC2)CC1`, the ΔTm in assay [1] was 0.22 °C; in assay [2], 15.7 °C; in assay [3] it was 0.66 °C; in assay [4], -0.42 °C; in assay [5], -4.34 °C; in assay [6], 0.4 °C. Also, the ΔTm in assay [7] is -2.14 °C; in assay [8], -1.81 °C.

`CN(C)Cc1ccc(S(=O)(=O)n2ccc(/C=C/C(=O)NO)c2)cc1`: the ΔTm was 0.75 °C in assay [1]; -1.99 °C in assay [2]; 0.61 °C in assay [3]; 0.25 °C in assay [4]; -0.79 °C in assay [5]; -0.07 °C in assay [6]. Also, the ΔTm in assay [7] was -0.28 °C; in assay [8] it was -1.27 °C.

As for `CCOC(=O)Oc1c(OC)cc(C(=O)O[C@H]2C[C@H]3CN4CCc5c([nH]c6cc(OC)ccc56)[C@@H]4C[C@H]3[C@@H](C(=O)OC)[C@@H]2OC)cc1OC`, the ΔTm in assay [1] was 0.54 °C; in assay [2], -2.32 °C; in assay [3], 0.27 °C; in assay [4], -0.84 °C; in assay [5], -0.14 °C; in assay [6], -0.02 °C. Also, the results for the ΔTm in assay [7] and in assay [8] were -2.27 °C and 0.01 °C, respectively.

For `O=C(c1ccc2[nH]ccc2c1)N1CCN(S(=O)(=O)c2ccc3[nH]c(=O)oc3c2)CC1`, the ΔTm in assay [1] is 0.69 °C; in assay [2] it was -2.8 °C; in assay [3], -0.68 °C; in assay [4] it was 0.15 °C; in assay [5], 0 °C; in assay [6], 0.48 °C. Moreover, the results for the ΔTm in assay [7] and in assay [8] were -1.69 °C and -0.16 °C, respectively.

Regarding `N#C[C@@H]1CCCN1C(=O)[C@@H]1CCCN1C(=O)CCCc1ccccc1`, the ΔTm was 0.07 °C in assay [1]; -2.61 °C in assay [2]; 0.09 °C in assay [3]; 0.05 °C in assay [4]; -0.27 °C in assay [5]; 0.11 °C in assay [6]. Besides, the shift in melting temperature (ΔTm) in assay [7] is -1.43 °C; in assay [8] it was -0.5 °C.

As to `CC(=O)N[C@@H](CC(=O)O)C(=O)N[C@@H](CCC(=O)O)C(=O)N[C@H](C(=O)N[C@@H](CC(=O)O)C(=O)CCl)C(C)C`, the ΔTm in assay [1] was 0.1 °C; in assay [2], -2.64 °C; in assay [3], -0.35 °C; in assay [4], -0.06 °C; in assay [5], 0.4 °C; in assay [6] it was -0.58 °C. The ΔTm was -1.91 °C in assay [7] and -0.93 °C in assay [8].

In the case of `CC1(C)CC[C@]2(C(=O)O)CC[C@]3(C)C(=CC[C@@H]4[C@@]5(C)C=C(O)C(=O)C(C)(C)[C@@H]5CC[C@]43C)[C@@H]2C1`, the ΔTm in assay [1] was 0.5 °C; in assay [2] it was -3.51 °C; in assay [3], -0.16 °C; in assay [4], -1.03 °C; in assay [5], -1.79 °C; in assay [6], -3.78 °C. For the same molecule, the ΔTm in assay [7] is -4.25 °C; in assay [8], 0.88 °C.

As for `CCc1nc2c(C)cc(N3CCN(CC(=O)N4CC(O)C4)CC3)cn2c1N(C)c1nc(-c2ccc(F)cc2)c(C#N)s1`, the ΔTm in assay [1] is 0.01 °C; in assay [2], 2.78 °C; in assay [3], 0.06 °C; in assay [4], 0.35 °C; in assay [5], -0.27 °C; in assay [6] it was 0.06 °C. The ΔTm was -2.2 °C in assay [7] and 0.03 °C in assay [8].

In the case of `CCCc1nc(C)c2c(C)nc3ccc(OC)nc3n12`, the ΔTm in assay [1] is 1.04 °C; in assay [2] it was -3.02 °C; in assay [3], -0.07 °C; in assay [4] it was 2.7 °C; in assay [5] it was 1.39 °C; in assay [6] it was 0.58 °C. The ΔTm is -1.87 °C in assay [7] and 0.69 °C in assay [8].

With `COc1ccc(C(=O)N[C@H](C(=O)N2CCC[C@H]2C(=O)N[C@H](C(=O)C(F)(F)F)C(C)C)C(C)C)cc1`, the ΔTm in assay [1] is 0.01 °C; in assay [2], 0.28 °C; in assay [3], 0.69 °C; in assay [4] it was -0.09 °C; in assay [5], -0.75 °C; in assay [6], 0.2 °C. The ΔTm in assay [7] is -1.47 °C; in assay [8], 1.59 °C.

`COc1cc(C(=O)N2C[C@H](N)CC[C@@H]2C)cc2nc(-c3cc4cccnc4n3CC3CC3)n(C)c12`: the ΔTm in assay [1] was 0.14 °C; in assay [2], 0.61 °C; in assay [3], 0.15 °C; in assay [4], -0.38 °C; in assay [5] it was -1.31 °C; in assay [6], -0.7 °C. For the same molecule, the figures for the ΔTm in assay [7] and in assay [8] were -1.15 °C and 0.53 °C, respectively.
